Assay [1] concerns PRMT1 (protein arginine N-methyltransferase 1). In words: PRMT1 binders on small-molecule microarrays, primary screen, biochemical, small-molecule microarray, 635 nm fluorescence (AID 1088).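 Note: binding of Prmt1 protein to compounds spotted on small-molecule microarray slides.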 The note with it: small-molecule microarray binding, higher = more signal.
A short description of assay [2]: yeast growth modulation, basal conditions, primary screen, YJM789 clinical isolate, OD600, 24 h (AID 1089).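 Note: growth of clinical yeast isolate S. cerevisiae YJM 789 seeded 1000 cells per well; test concentration not given here.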 The settings on record: S. cerevisiae YJM789 growth, higher = more signal, called active from +8 up or from −8 down.
The nature of assay [3]: fission yeast growth modulation, primary screen, strain 972, OD600, 24 h, no modulator (AID 1090).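 Note: basal condition with compound alone and no growth modifier present; test concentration not given here.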 The note with it: S. pombe 972 growth, higher = more signal, called active from +8 up or from −8 down.
Assay [4] can be described thus: S. cerevisiae growth modulation with rapamycin, primary screen, strain BY4716, OD600, 96 h (AID 1091). Note: test concentration not given here. The settings on record: higher = more signal, called active from +8 up or from −8 down.
In assay [5] the target is Torsin-1A-interacting protein 2 (Homo sapiens) (UniProt Q8NFQ8). In words: LULL1 binders on small-molecule microarray, primary screen, cell lysate, human LULL1 lysate, 635/667 nm fluorescence (AID 1092).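 Note: probe is lysate of COS7 cells overexpressing human LULL1; score merges per-feature 667 nm fluorescence with signal-to-noise.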 The settings on record: hLULL1 lysate binding, 635 nm fluorescence, higher = more signal.
Torsin-1A-interacting protein 2 (Homo sapiens), sequence (Q8NFQ8 whole entry, looked up): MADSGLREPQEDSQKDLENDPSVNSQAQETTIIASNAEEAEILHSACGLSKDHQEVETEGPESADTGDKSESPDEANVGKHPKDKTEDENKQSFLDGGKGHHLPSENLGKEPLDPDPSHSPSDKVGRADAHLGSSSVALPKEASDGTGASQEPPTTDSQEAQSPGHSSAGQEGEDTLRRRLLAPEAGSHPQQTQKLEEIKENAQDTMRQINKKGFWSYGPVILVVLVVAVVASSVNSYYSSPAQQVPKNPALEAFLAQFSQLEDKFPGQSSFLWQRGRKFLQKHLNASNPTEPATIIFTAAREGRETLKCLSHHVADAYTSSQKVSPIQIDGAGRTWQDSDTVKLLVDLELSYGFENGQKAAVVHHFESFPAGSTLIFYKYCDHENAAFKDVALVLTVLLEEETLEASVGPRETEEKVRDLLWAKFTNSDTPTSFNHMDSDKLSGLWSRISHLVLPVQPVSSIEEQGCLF
Assay [6] is described as follows: E. coli growth modulation, two-sided OD650, primary screen, E. coli filamentation project, strain DRC41, 24 h (AID 1093).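 Note: MC1000 strain lacking acrAB efflux and sulA so SOS filamentation is blocked; test concentration not given here.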 The settings on record: OD650, 24 h, higher = more signal, called active from +8 up or from −8 down.
Assay [7] is described as follows: small-molecule microarray binders of probe aLefty2, primary screen, biochemical, biotinylated probe, 635/667 nm fluorescence (AID 1094).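 Note: score merges spot fluorescence near 667 nm with spot signal-to-noise ratio.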 The settings on record: higher = more signal.
The test system of assay [8] is Noggin (protein binding on small-molecule microarray). In words: Noggin binders on small-molecule microarray, primary screen, biochemical, 635/667 nm fluorescence (AID 1095).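 Note: score merges 667 nm feature fluorescence with signal to noise over triplicate slides.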 The settings on record: 635 nm fluorescence, higher = more signal.
The target of assay [9] is Neurogenic locus notch homolog protein 3 (Homo sapiens) (UniProt Q9UM47). Kind of assay: NOTCH3 binders on small-molecule microarray, primary screen, biochemical, 635/667 nm fluorescence (AID 1096). The settings on record: NOTCH3 binding, 635 nm fluorescence, higher = more signal.
Neurogenic locus notch homolog protein 3 (Homo sapiens), sequence (Q9UM47 whole entry, looked up): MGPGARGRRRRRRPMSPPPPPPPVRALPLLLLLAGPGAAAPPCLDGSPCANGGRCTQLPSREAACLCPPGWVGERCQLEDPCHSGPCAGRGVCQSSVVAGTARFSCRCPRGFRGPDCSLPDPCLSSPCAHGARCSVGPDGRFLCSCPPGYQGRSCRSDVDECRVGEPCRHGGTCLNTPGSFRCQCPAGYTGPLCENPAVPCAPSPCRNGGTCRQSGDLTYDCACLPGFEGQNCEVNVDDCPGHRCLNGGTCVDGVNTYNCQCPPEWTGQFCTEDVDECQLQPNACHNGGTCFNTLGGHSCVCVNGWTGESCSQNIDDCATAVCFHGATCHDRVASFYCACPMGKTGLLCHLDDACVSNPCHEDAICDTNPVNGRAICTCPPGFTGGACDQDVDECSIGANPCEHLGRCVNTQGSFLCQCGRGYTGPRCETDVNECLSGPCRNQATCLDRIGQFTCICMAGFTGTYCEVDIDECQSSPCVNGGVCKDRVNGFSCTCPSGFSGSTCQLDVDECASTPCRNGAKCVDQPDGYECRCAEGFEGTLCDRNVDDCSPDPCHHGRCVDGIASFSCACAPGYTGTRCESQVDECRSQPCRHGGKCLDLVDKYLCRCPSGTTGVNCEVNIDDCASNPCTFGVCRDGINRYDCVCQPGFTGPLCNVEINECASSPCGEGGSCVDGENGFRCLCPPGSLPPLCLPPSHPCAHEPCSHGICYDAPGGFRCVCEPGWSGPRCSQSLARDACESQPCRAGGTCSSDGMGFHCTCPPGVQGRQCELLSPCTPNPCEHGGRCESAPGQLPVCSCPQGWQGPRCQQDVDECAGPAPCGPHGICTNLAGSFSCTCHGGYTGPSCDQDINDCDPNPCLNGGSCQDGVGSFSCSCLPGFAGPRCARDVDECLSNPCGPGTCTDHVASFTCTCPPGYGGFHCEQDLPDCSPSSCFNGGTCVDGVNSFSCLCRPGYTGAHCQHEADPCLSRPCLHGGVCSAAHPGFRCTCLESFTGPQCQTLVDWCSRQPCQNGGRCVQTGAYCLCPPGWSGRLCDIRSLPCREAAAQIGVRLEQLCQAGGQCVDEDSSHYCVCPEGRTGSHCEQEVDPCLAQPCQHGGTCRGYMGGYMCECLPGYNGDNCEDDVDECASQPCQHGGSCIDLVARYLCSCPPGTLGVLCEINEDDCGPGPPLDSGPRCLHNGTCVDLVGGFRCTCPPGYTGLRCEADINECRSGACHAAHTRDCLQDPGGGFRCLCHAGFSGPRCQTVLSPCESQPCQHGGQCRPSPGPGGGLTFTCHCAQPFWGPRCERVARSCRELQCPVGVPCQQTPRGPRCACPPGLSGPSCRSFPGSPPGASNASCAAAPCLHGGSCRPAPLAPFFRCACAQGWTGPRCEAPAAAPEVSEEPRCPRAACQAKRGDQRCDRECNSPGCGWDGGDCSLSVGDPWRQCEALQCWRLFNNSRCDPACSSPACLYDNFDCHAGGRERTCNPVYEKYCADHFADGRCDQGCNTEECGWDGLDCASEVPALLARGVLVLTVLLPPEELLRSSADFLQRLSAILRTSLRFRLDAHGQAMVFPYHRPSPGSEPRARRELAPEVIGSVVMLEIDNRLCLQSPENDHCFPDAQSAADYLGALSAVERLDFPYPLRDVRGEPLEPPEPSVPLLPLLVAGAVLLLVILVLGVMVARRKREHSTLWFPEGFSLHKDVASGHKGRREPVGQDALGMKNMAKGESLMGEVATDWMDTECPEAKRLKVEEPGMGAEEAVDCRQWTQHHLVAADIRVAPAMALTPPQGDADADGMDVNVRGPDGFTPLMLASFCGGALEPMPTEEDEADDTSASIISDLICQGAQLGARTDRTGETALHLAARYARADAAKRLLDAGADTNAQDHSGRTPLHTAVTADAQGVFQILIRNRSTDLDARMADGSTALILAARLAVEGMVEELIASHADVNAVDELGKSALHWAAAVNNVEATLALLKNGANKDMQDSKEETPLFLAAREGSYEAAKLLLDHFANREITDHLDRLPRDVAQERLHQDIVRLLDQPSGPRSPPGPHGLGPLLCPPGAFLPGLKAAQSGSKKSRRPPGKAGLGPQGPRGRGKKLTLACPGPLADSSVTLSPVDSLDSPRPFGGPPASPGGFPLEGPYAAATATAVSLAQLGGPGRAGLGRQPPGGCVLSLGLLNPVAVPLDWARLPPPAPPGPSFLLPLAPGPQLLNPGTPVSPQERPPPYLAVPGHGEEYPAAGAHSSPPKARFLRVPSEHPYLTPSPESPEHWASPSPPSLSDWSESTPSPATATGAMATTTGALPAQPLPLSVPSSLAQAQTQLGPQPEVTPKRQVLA
Assay [10] in a line: small-molecule microarray binders of probe aEGFR, primary screen, biochemical, biotinylated probe, 635/667 nm fluorescence (AID 1097).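 Note: probe is a biotinylated anti-EGFR antibody binding compounds printed on slides; score combines fluorescence near 667 nm and signal to noise of each spot.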 The settings on record: higher = more signal.

Molecules are shown by their SMILES. Calls of active or inactive are those of the source.

As for `CCCCCC1=C2CNC(CCC)(C(=O)OC)C=C2C(C)C1=O` (stereo not given), the composite z-score in assay [1] was -0.523; in assay [5], 2.13; in [7] it was 0.0943; in assay [8] it was -0.236; in assay [9] it was 0.358; in assay [10] it was 0.189. Also, the z-score in [2] was 0.0131 (inactive); in [3], 0.277 (inactive); in assay [4], 0.573 (inactive); in assay [6], -0.48 (inactive).

Consider `O=C1c2ccccc2[C@@]2(Cc3ccccc3N(CC(F)(F)F)C2=O)[C@H](c2ccc(CO)cc2)N1Cc1ccccc1Cl`, for which the composite z-score in assay [1] was 1.22; in assay [5], -0.0577; in assay [7], -0.159; in assay [8], 0.476; in assay [9], -0.0169; in [10] it was -0.118. The z-score in [2] is -0.146 (inactive); in assay [3] it was -0.172 (inactive); in [4], -1.62 (inactive); in [6], 0.0194 (inactive).

On to `Cc1ccc(S[C@]2(C(=O)NC3CC3)CC(=O)N(C3Cc4ccccc4C3)[C@@H]2c2ccc(CO)cc2)cc1`, for which the composite z-score in assay [1] was 1.38; in assay [5] it was 3.08; in assay [7], -0.0533; in assay [8], -0.878; in assay [9], 0.19; in [10] it was -0.221. In addition, the z-score in assay [2] is -2.31 (inactive); in assay [3], -0.945 (inactive); in assay [4], -1.13 (inactive); in [6], 2.12 (inactive).

As to `C=CC[C@@]1(C(N)=O)N=C(c2ccc(OCCCO)cc2)O[C@@H]1c1ccccc1CN=[N+]=[N-]`, the composite z-score in assay [1] stood at 0.867; in assay [5] it was 3.77; in assay [7], 0.444; in assay [8], 0.174; in [9], 0.638; in assay [10] it was 0.0651. In addition, the z-score is -0.884 (inactive) in [2], -0.398 (inactive) in [3], -0.512 (inactive) in assay [4] and 0.0086 (inactive) in assay [6].

Regarding `COc1ccc(NN2C(C(O)c3ccc([N+](=O)[O-])cc3)C=CC3C(=O)N(C4CCCCC4)C(=O)C32)cc1` (stereo not given), the composite z-score in assay [1] is 0.849; in assay [5], 2.69; in [7], 0.192; in assay [8], -0.0162; in assay [9], 1.09; in assay [10], -0.143. For the same molecule, the z-score is 0.346 (inactive) in [2], 0.811 (inactive) in assay [3], 0.572 (inactive) in assay [4] and -0.103 (inactive) in [6].

On to `O=C1O[C@H](c2ccccc2)[C@H](c2ccccc2)N2[C@H]1[C@@H](C(=O)Nc1nc3ccccc3s1)[C@]1(C(=O)Nc3ccc(C#CC4(O)CCCCCC4)cc31)[C@H]2c1ccc(OCCO)cc1`, for which the composite z-score came to 1.56 in assay [1]; 2.2 in [5]; 0.0317 in [7]; 0.986 in assay [8]; 1.02 in [9]; 0.0589 in [10]. In addition, the z-score was 1.22 (inactive) in assay [2], 1.76 (inactive) in [3], 1.76 (inactive) in assay [4] and 0.546 (inactive) in assay [6].

For `C=CCC(OC(C)=O)[C@@H]1[C@@H](N(Cc2ccc(-c3ccccc3)cc2)C(=O)Cc2ccc(F)cc2)c2cc(OCCCO)ccc2N1C(=O)c1ccc(-c2ccccc2)cc1` (stereo not given in full), the composite z-score in [1] was -0.838; in [5] it was -0.404; in [7] it was 0.0631; in [8], -0.237; in assay [9], -0.239; in assay [10], -0.0372. For the same molecule, the z-score was -2.19 (inactive) in assay [2], -0.379 (inactive) in [3], -0.694 (inactive) in [4] and 0.996 (inactive) in [6].

Regarding `CCOC(=O)C1=CCC(c2ccccc2)N(S(=O)(=O)CC[Si](C)(C)C)C1` (stereo not given), the composite z-score in [1] was -0.0595; in assay [5], 0.0058; in assay [7], -0.235; in assay [8] it was -0.288; in assay [9], -0.822; in assay [10], -0.334. The z-score in assay [2] is -0.465 (inactive); in [3], 0.178 (inactive); in [4], 2.78 (inactive); in assay [6], 0.185 (inactive).

Turning to `COc1ccc(C(=O)Nc2ccc(CN3C(=O)[C@@]4(O[C@@H](CCn5cc([C@H](O)c6ccccc6)nn5)[C@H]([Si](C)(C)c5ccc(OC)cc5)[C@H]4C)c4ccccc43)cc2)cc1`, the composite z-score was 1.46 in assay [1]; 1.11 in [5]; -0.136 in assay [7]; 0.323 in assay [8]; 0.378 in assay [9]; -0.134 in assay [10]. Besides, the z-score in assay [2] was 0.188 (inactive); in assay [3] it was -0.807 (inactive); in [4] it was 1.66 (inactive); in assay [6], -0.351 (inactive).

Regarding `O=C1C[C@]2(c3ccc([N+](=O)[O-])cc3)C(=O)N(CCN3CCOCC3)c3cc(CO)ccc3[C@H]2N1C1CCCCC1`, the composite z-score in assay [1] is 1.47; in assay [5], 1.1; in assay [7], -0.0668; in assay [8], -0.283; in assay [9], -0.188; in assay [10], -0.112. The z-score was -0.87 (inactive) in assay [2], 0.0365 (inactive) in [3], -1.6 (inactive) in [4] and 0.668 (inactive) in assay [6].

Turning to `CN1C(=O)C2C=CC(C(O)C3=C[C@H]4C[C@@H](C3)C4(C)C)N(Nc3ccccc3)C2C1=O` (stereo not given in full), the composite z-score in [1] is 0.965; in [5], 2.46; in assay [7], 0.161; in assay [8] it was 0.305; in [9] it was 1.14; in assay [10] it was -0.0065. Besides, the z-score was 0.443 (inactive) in [2], 0.192 (inactive) in assay [3], 1.31 (inactive) in assay [4] and 0.0208 (inactive) in assay [6].

With `C=CC[C@]1(C(=O)NCCCOC)N=C(c2ccc(OCCCO)cc2)O[C@H]1c1ccccc1N=[N+]=[N-]`, the composite z-score is 1.55 in assay [1]; 3.48 in assay [5]; 0.0482 in [7]; 0.444 in [8]; 0.935 in assay [9]; -0.265 in assay [10]. The z-score is -0.707 (inactive) in assay [2], -0.688 (inactive) in assay [3], 1.47 (inactive) in assay [4] and 0.421 (inactive) in [6].

For `CCCCN1CC=CC23O[C@@H]4C=CCOC(=O)[C@@H]4[C@H]2C(=O)N(CCCCCO)[C@@H]3C1=O` (stereo not given in full), the composite z-score is -0.0902 in assay [1]; 3.04 in assay [5]; 0.0695 in assay [7]; -0.929 in assay [8]; -0.445 in assay [9]; -0.268 in assay [10]. The z-score in [2] was -0.404 (inactive); in [3], -0.244 (inactive); in assay [4] it was -0.279 (inactive); in [6], 1.34 (inactive).

For `COc1ccc(C(O)C2C=CC3C(=O)NC(=O)C3N2Nc2ccccn2)c2ccccc12` (stereo not given), the composite z-score in assay [1] was -0.385; in assay [5], 1.02; in [7], -0.132; in [8] it was -0.127; in assay [9], 0.223; in assay [10] it was -0.107. The z-score in assay [2] is -0.327 (inactive); in assay [3], -0.0861 (inactive); in assay [4] it was 0.188 (inactive); in assay [6] it was -0.794 (inactive).

The values above are taken from PubChem BioAssay.
